CYP2C19 inh – blocks human cytochrome P450 2C19 | P33261 | CYP2C19 Supersomes, luciferin-H EGE luminescence, 30 min | inhibition, % at 5 µM | hit rate 21% among 96,000 | AID 778;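 active means CYP2C19 inhibition above a set limit at 5 µM in the primary screen, cut at about 50% in these data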
CYP2C19 activ – activators of human cytochrome P450 2C19 | recombinant CYP2C19, luciferin-H EGE luminescence; stronger effect = higher value; 0 = fully inhibited enzyme, 1 = untreated enzyme | activation factor at 5 µM | 96,000 tested, under 10 active | AID 1025;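 active means activation factor of at least 2 at 5 µM in the primary screen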
CYP2C9 inhib – human CYP2C9 inhibition | P11712 | CYP2C9 Supersomes, luciferin-H conversion, luminescence | inhibition, % at 5 µM | hit rate 20% among 96,000 | AID 777;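 active means blocking of liver enzyme CYP2C9 beyond about 50% at 5 µM, limit read from the data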
Target sequence (P11712 whole entry, looked up): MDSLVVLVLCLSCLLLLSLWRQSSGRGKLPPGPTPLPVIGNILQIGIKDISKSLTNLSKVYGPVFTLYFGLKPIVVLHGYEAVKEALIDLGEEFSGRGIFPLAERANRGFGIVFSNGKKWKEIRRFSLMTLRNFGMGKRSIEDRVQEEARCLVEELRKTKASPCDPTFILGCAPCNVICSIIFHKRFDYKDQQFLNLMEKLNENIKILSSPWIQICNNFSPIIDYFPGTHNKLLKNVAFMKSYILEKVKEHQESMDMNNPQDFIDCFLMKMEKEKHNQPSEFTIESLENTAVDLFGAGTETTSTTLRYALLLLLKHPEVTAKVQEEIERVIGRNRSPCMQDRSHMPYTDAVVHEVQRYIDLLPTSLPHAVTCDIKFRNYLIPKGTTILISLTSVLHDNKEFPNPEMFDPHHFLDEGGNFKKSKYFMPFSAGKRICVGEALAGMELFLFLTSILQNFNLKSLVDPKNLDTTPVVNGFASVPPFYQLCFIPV
PostGolgi yeast – growth inhibition of a yeast mutant, post-Golgi transport screen; post-Golgi transport phenotypic cell assay; hit rate 0.9% among 98,000; inhibition, % at 10 µM;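 further: yeast cells grown in 1536-well plates; yeast grown about 18 h at 30C before absorbance read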
PostGolgi ctrl – inhibits growth of the yeast control strain. efflux-deficient yeast background strain, growth absorbance A615, 16 h. inhibition, % at 10 µM. hit rate 5% among 98,000. AID 738
CYP2C9 act – CYP2C9 (human) activation; P11712; recombinant CYP2C9, luciferin-H conversion, luminescence; stronger effect = higher value; factor 1 = untreated enzyme, 0 = blocked; activation factor at 5 µM; hit rate 1.4% among 96,000;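 active means activation factor of 2 or more for CYP2C9 at a 5 µM dose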
A number is an active result. The list is not random: actives were taken first. Their share in the collection is about 32%. Unless noted, no stated cut-off is given here; in the data, active means inhibition above about 30%; inactive means the rest.

`CCCCN(C)C(=O)C1CCC(=O)N(c2cc(OC)c(OC)c(OC)c2)C1c1ccc(OC)cc1` (configuration not stated) gave PostGolgi yeast inactive and PostGolgi ctrl inactive.
Screening Cc1nc2ccc(S(=O)(=O)NCC(=O)N3CCCC(C)C3)cc2s1 (configuration not stated) returned CYP2C19 inh inactive, CYP2C19 activ inactive, CYP2C9 inhib inactive, PostGolgi yeast inactive, PostGolgi ctrl inactive and CYP2C9 act inactive.
`N=c1c(C(=O)NCc2ccc3c(c2)OCO3)cc2c(=O)n3ccccc3nc2n1Cc1cccnc1` gave CYP2C19 inh inactive, CYP2C19 activ inactive, CYP2C9 inhib 67.3, PostGolgi yeast inactive, PostGolgi ctrl inactive and CYP2C9 act inactive.
`CNC(=S)N1N=C(c2ccc(C)cc2)CC1c1ccc(OC)cc1` (configuration not stated) gave CYP2C19 inh 77, CYP2C19 activ inactive, CYP2C9 inhib 93, PostGolgi yeast inactive, PostGolgi ctrl 47 and CYP2C9 act inactive.
For O=C(CSc1nnc(-c2ccccc2)n1C1CCCCC1)N1CCCC1 the results were CYP2C19 inh inactive, CYP2C19 activ inactive, CYP2C9 inhib inactive, PostGolgi yeast inactive, PostGolgi ctrl inactive and CYP2C9 act inactive.
Screening Cc1cccc(C(OC(=O)c2ccco2)C(=O)NCc2ccccc2)n1 (configuration not stated) returned PostGolgi yeast inactive and PostGolgi ctrl inactive.
`O=c1cc(-c2ccccc2)nc(SCc2ccc(Cl)cc2)[nH]1` gave CYP2C19 inh 54, CYP2C19 activ inactive, CYP2C9 inhib inactive, PostGolgi yeast inactive, PostGolgi ctrl inactive and CYP2C9 act inactive.
For NC(=O)c1ccsc1NC(=O)C1CCCN1S(=O)(=O)c1ccc(Cl)cc1 (configuration not stated) the results were CYP2C19 inh 61, CYP2C19 activ inactive, CYP2C9 inhib 78, PostGolgi yeast inactive, PostGolgi ctrl 36 and CYP2C9 act inactive.
`COC(=O)c1c(C)oc2ccc(N(C(=O)c3ccncc3)S(=O)(=O)c3ccc(C)cc3)cc12` gave CYP2C19 inh 100.0, CYP2C19 activ inactive, CYP2C9 inhib 98.5, PostGolgi yeast inactive, PostGolgi ctrl inactive and CYP2C9 act inactive.
Screening O=C(C1CC1)N1CCN=C1SCc1ccc(F)cc1 returned CYP2C19 inh 91.0, CYP2C19 activ inactive, CYP2C9 inhib inactive, PostGolgi yeast inactive, PostGolgi ctrl inactive and CYP2C9 act inactive.
O=C(OCn1nnc2ccccc2c1=O)c1ccco1 was read as CYP2C19 inh inactive, CYP2C19 activ inactive, CYP2C9 inhib inactive, PostGolgi yeast inactive, PostGolgi ctrl inactive and CYP2C9 act inactive.
Cc1ccccc1-n1c(SC(C)C(=O)N2CCN(C)CC2)nc2ccccc2c1=O (configuration not stated) was read as CYP2C19 inh inactive, CYP2C19 activ inactive, CYP2C9 inhib inactive, PostGolgi yeast inactive, PostGolgi ctrl inactive and CYP2C9 act inactive.
`Brc1ccc(CSc2nnc(-c3ccccn3)n2Cc2ccco2)cc1` gave CYP2C19 inh inactive, CYP2C19 activ inactive, CYP2C9 inhib 87, PostGolgi yeast inactive, PostGolgi ctrl 33 and CYP2C9 act inactive.
For COc1ccc(OC)c(-c2nc(C)sc2CC(=O)O)c1 the results were CYP2C19 inh inactive, CYP2C19 activ inactive, CYP2C9 inhib inactive, PostGolgi yeast inactive, PostGolgi ctrl inactive and CYP2C9 act inactive.
COc1ccccc1CC(=O)Nc1ccc(-c2noc(COc3cccc(C)c3C)n2)cc1 was read as CYP2C19 inh inactive, CYP2C19 activ inactive, CYP2C9 inhib 63, PostGolgi yeast inactive, PostGolgi ctrl inactive and CYP2C9 act inactive.
Screening Cc1onc(-c2ccccc2Cl)c1C(=O)N1CCN=C1SCc1cccnc1 returned CYP2C19 inh 97.4, CYP2C19 activ inactive, CYP2C9 inhib 93.8, PostGolgi yeast inactive, PostGolgi ctrl inactive and CYP2C9 act inactive.
`CCOC(=O)CSc1nnc(CNC(=O)c2cccs2)n1-c1cc(C)ccc1C` gave CYP2C19 inh inactive, CYP2C19 activ inactive, CYP2C9 inhib inactive, PostGolgi yeast inactive, PostGolgi ctrl inactive and CYP2C9 act inactive.
COc1ccc(NC(=O)Nc2cc(C)ccc2OC)cc1 was read as CYP2C19 inh 95, CYP2C19 activ inactive, CYP2C9 inhib inactive, PostGolgi yeast inactive, PostGolgi ctrl inactive and CYP2C9 act inactive.
Screening Nc1cc(N)nc(SCC(=O)N2CCc3ccccc32)n1 returned CYP2C19 inh inactive, CYP2C19 activ inactive, CYP2C9 inhib inactive, PostGolgi yeast inactive, PostGolgi ctrl inactive and CYP2C9 act 2.5.
CCCCN(CC)S(=O)(=O)c1ccc(C(=O)Nc2nnc(COC)o2)cc1 was read as CYP2C19 inh inactive, CYP2C19 activ inactive, CYP2C9 inhib 64.2, PostGolgi yeast inactive, PostGolgi ctrl inactive and CYP2C9 act inactive.
For Cc1ccc(C(=O)O)cc1NC(=S)NC(=O)C(c1ccccc1)c1ccccc1 the results were CYP2C19 inh inactive, CYP2C19 activ inactive, CYP2C9 inhib inactive, PostGolgi yeast inactive, PostGolgi ctrl inactive and CYP2C9 act inactive.
For O=C(COC(=O)[C@H](Cc1ccccc1)NS(=O)(=O)c1ccccc1F)NC1CCCCC1 the results were CYP2C19 inh inactive, CYP2C19 activ inactive, CYP2C9 inhib inactive, PostGolgi yeast inactive, PostGolgi ctrl inactive and CYP2C9 act inactive.
For O=C(Nc1cccc(Cl)c1N1CCCC1)c1cc2ccccc2o1 the results were CYP2C19 inh inactive, CYP2C19 activ inactive, CYP2C9 inhib 63.9, PostGolgi yeast inactive, PostGolgi ctrl inactive and CYP2C9 act inactive.
Screening Cc1ccc(N2CC(C(=O)OCc3ccccc3)CC2=O)cc1 (configuration not stated) returned CYP2C19 inh inactive, CYP2C19 activ inactive, CYP2C9 inhib inactive, PostGolgi yeast inactive, PostGolgi ctrl inactive and CYP2C9 act inactive.
For COc1ccc(NC(=O)COC(=O)c2cnccn2)cc1Cl the results were CYP2C19 inh inactive, CYP2C19 activ inactive, CYP2C9 inhib inactive, PostGolgi yeast inactive, PostGolgi ctrl inactive and CYP2C9 act inactive.
`COc1cc(N/C=C(\C(C)=O)c2ccccc2)cc(OC)c1` gave CYP2C19 inh 72, CYP2C19 activ inactive, CYP2C9 inhib 86, PostGolgi yeast inactive, PostGolgi ctrl inactive and CYP2C9 act inactive.
COC(=O)c1ccc(CSc2nc3cc(Cl)ccc3s2)o1 was read as CYP2C19 inh inactive, CYP2C19 activ inactive, CYP2C9 inhib inactive, PostGolgi yeast inactive, PostGolgi ctrl inactive and CYP2C9 act inactive.
CCOC(=O)CSc1nc(N2CCOCC2)c2c(c1C#N)CC(C)(C)N(C)C2 was read as CYP2C19 inh inactive, CYP2C19 activ inactive, CYP2C9 inhib 72.7, PostGolgi yeast inactive, PostGolgi ctrl inactive and CYP2C9 act inactive.
Screening COc1ccc(-n2c(C)cc(C(=O)NC3CCCCC3)c2C)cc1 returned CYP2C19 inh inactive, CYP2C19 activ inactive, CYP2C9 inhib inactive, PostGolgi yeast inactive, PostGolgi ctrl inactive and CYP2C9 act inactive.
O=c1cc(-c2ccccc2)nc2nc(CCc3ccccc3)[nH]n12 was read as CYP2C19 inh inactive, CYP2C19 activ inactive, CYP2C9 inhib 72, PostGolgi yeast inactive, PostGolgi ctrl inactive and CYP2C9 act inactive.
